The values that follow come from ChEMBL document CHEMBL4888484, “Replenishing the malaria drug discovery pipeline: Screening and hit evaluation of the MMV Hit Generation Library 1 (HGL1) against asexual blood stage Plasmodium falciparum ,using a nano luciferase reporter read-out” (2022).

Molecules are shown by their SMILES. About 540 (0.36%) of roughly 150,000 compounds showed an effect of 50% or more. Only a selection was taken, and strong results are over-represented in it overall.

The subject of the assay is Plasmodium falciparum. In words: Primary screen in NF54 nanoGlo assay, in single point, at 2uM, 72h; a lower Z score goes with more inhibition. It counts as functional, Erythrocyte. The following applies: timepoint 72 hour.
As for `CC(C)(C)OC(=O)N1CC2CC1CCC2=O` (stereo unspecified), the “% Inhibition” value is listed as -3% and the Z score worked out at 0.51.
On to `Cc1c([C@H](C)NCc2cncnc2)oc2ccccc12`, for which the “% Inhibition” value amounted to -15% and the Z score was 1.68.
With `O=C(NC[C@H]1CCCN1c1ccccc1)c1ccccc1Br`, the “% Inhibition” value is listed as -13% and the Z score was 2.53.
The like results for `Cc1cc(C(=O)Nc2cccc(C(F)(F)F)c2)cc2c1N(C)S(=O)(=O)c1ccccc1-2` were, in that order, -3% and 0.47.
Regarding `COc1cccc(CN2CC[C@H]3C(=O)NCCCCCCN(Cc4ccncc4)[C@@H]3C2)n1`, the “% Inhibition” value is listed as -5% and the Z score is recorded as 0.65.
The like results for `Cc1cccc(N2CCO[C@@H](CF)C2)n1` were, in that order, 5% and -0.46.
Consider `C[C@H]1CN(C2=Nc3ccc(C(F)(F)F)cc3Oc3ccccc32)CCN1C(=O)C1CCCCC1`, for which the “% Inhibition” value is on record as -10% and the Z score was 0.96.
Turning to `CCn1cc(-c2cc(O)cc(CC[C@H]3CCCCN3)c2)c(C)n1`, the “% Inhibition” value is given as 3% and the Z score is -0.45.
For `c1cc(Oc2ccc3nnnn3n2)cc(-c2nnco2)c1`, the “% Inhibition” value was -14% and the Z score came to 1.28.
Take `CCn1cnc2c(N3CCC[C@H](c4ccncc4)C3)ncnc21`: the “% Inhibition” value is 76% and the Z score is on record as -10.16.
Take `Cc1ccc(S(=O)(=O)c2c(NS(=O)(=O)c3ccc(F)cc3)n(CCc3ccccc3)c3nc4ccccc4nc23)cc1`: the “% Inhibition” value came out at 98% and the Z score was -8.73.
In the case of `CCN1CCC(N(C)C(=O)Cc2csc(-c3cccnc3)n2)CC1`, the “% Inhibition” value is 61% and the Z score is on record as 0.93.
Take `O=C(Cn1ncn2nccc2c1=O)Nc1cc(Cl)cc(Cl)c1`: the “% Inhibition” value is given as -3% and the Z score was 0.43.
Turning to `CCn1c(-c2cc(NC(=O)c3ccncc3)[nH]n2)cc2ccc(OC)cc21`, the “% Inhibition” value is recorded as 34% and the Z score was -3.83.
As to `COc1cc(OC)cc(C(=O)Nc2ccc3nc(N4CCC(C)CC4)cc(C)c3c2)c1`, the “% Inhibition” value worked out at 58% and the Z score is listed as -3.66.
The like results for `Cc1cc(F)ccc1C(=O)NCc1nnc(C)n1C1CC1` were, in that order, -2% and 0.34.
In the case of `C[C@H](NC(=O)c1cncc(O)c1)c1nncn1C`, the “% Inhibition” value was -4% and the Z score came to 0.69.
In the case of `O=C(N[C@@H](Cn1nccn1)c1ccccc1)c1cc(-c2ccccc2)n[nH]1`, the “% Inhibition” value was -4% and the Z score came out at 0.69.
Consider `Cn1cccc(C(=O)N2CCC(c3nnc(C(F)(F)F)o3)CC2)c1=O`, for which the “% Inhibition” value was -12% and the Z score stood at 1.33.
For the molecule `OCCN(CCO)c1ccc2ccccc2c1`, the “% Inhibition” value is listed as 7% and the Z score is -0.86.
Take `O=C(N[C@@H](Cn1nccn1)c1ccccc1)c1ccncc1`: the “% Inhibition” value is -13% and the Z score worked out at 1.97.
The like results for `CN1CC[C@@H](CNC(=O)c2ccnc3c2ncn3C)[C@@H]1c1cccnc1` were, in that order, 1% and -0.18.
With `COc1ccc(C(=O)N2CCN(C(=O)c3cccnc3)[C@@H](C(=O)N[C@H]3CCCNC3=O)C2)cc1`, the “% Inhibition” value was -7% and the Z score amounted to 1.08.
The like results for `Cc1[nH]c2ncnc(NC(=O)c3cccc(S(=O)(=O)NC4CC4)c3)c2c1C` were, in that order, -21% and 3.01.
On to `CC(C)(Oc1cc2c(cc1-c1cncc(C3CC3)c1)CCO2)C(=O)O`, for which the “% Inhibition” value came to -1% and the Z score is given as 0.1.
As to `CC(C)OCC(=O)Nc1ccn(CCCn2ccnc2)n1`, the “% Inhibition” value is reported as -7% and the Z score stood at 1.24.
Taken in the same sequence, the figures for `Cc1ccc(C(=O)Nc2cccc(N3CCCCCC3)c2)c(=O)[nH]1` were -12% and 1.57.
Taken in the same sequence, the figures for `COC1CCC(CCNCc2ccccc2)CC1` (stereo unspecified) were -15% and 2.25.
For the molecule `COc1cc(C(=O)NCC2(C)CCCCCC2)on1`, the “% Inhibition” value is given as -5% and the Z score is 0.52.
Take `CN1CCC(N(C)C(=O)c2ccccc2NC2CCCCC2)CC1`: the “% Inhibition” value is listed as 6% and the Z score stood at -1.03.
For the molecule `Cc1ccc(-c2n[nH]c3c2cnc2ccc(C)cc23)cc1`, the “% Inhibition” value is on record as -5% and the Z score is 0.82.
As to `CN(Cc1ccc(-c2ccccc2)cc1)c1cc([C@H]2C[C@@H](N)C2)nc(N)n1`, the “% Inhibition” value was 64% and the Z score is reported as -8.85.
Turning to `COc1ccccc1CNc1nc2[nH]c3c(c(=O)n2n1)CCCC3`, the “% Inhibition” value is recorded as 8% and the Z score is -0.7.
`Cn1cnnc1CNC[C@H](O)c1ccc(Cl)cc1`: the “% Inhibition” value is reported as -8% and the Z score was 1.54.
For `O=C(NC1=NN2C(=NC(c3ccc(Cl)cc3)=C[C@H]2c2ccc(F)cc2)N1)c1ccc(Cl)cc1`, the “% Inhibition” value is 48% and the Z score is -9.04.
Consider `CCOC(=O)N1CC[C@H](NC2(c3cc(F)ccc3F)CC2)C1`, for which the “% Inhibition” value was found to be -9% and the Z score was 1.36.
The like results for `O=C([C@@H]1CCCN1C1CC1)N1CCC2(CC1)OCCc1ccccc12` were, in that order, -14% and 1.46.
The like results for `CC(NCC(C)N1CCOCC1C)c1cnn(C(C)C)c1` (stereo unspecified) were, in that order, 1% and -0.14.
For the molecule `CCOc1ccc(Cl)cc1-c1cc(C)n[nH]c1=O`, the “% Inhibition” value is recorded as -8% and the Z score amounted to 1.52.
`CC[C@@H](COc1ccccc1)NC(=O)CC1CCNCC1`: the “% Inhibition” value was 9% and the Z score came out at -1.66.
For the molecule `COc1ccc2[nH]c3c(c2c1)CC(C(=O)O)NC3c1ccc(OC)c(CN2CCN(c3ccccc3F)CC2)c1` (stereo unspecified), the “% Inhibition” value is 74% and the Z score is listed as -11.3.
Taken in the same sequence, the figures for `Cc1ccc(C(=O)N2CCCC(C(=O)N3CCCC(c4nnc5ccccn45)C3)C2)cc1` (stereo unspecified) were -7% and 1.13.
As to `NC(=O)c1ccc(NCCOc2cccc(Cl)c2Cl)nn1`, the “% Inhibition” value is listed as -9% and the Z score worked out at 1.2.
Taken in the same sequence, the figures for `COc1ccc2nc(O)c(C(=O)Nc3ccc4c(c3F)CCNC4)cc2c1` were 99% and -18.01.
Taken in the same sequence, the figures for `O=C(NC1CCCC1)[C@@H](c1ccccc1)N1CCS(=O)(=O)CC1` were 7% and -0.84.
Take `CCOc1cccc2c1OC[C@@H](C(=O)N1CCCS1(=O)=O)C2`: the “% Inhibition” value was -7% and the Z score turned out to be 1.2.
Take `Cc1cc(C)cc(CCNC(=O)CN(C)S(C)(=O)=O)c1`: the “% Inhibition” value is -4% and the Z score is 0.7.
With `Cn1cccc1CNc1nnc([C@@H]2CCCO2)o1`, the “% Inhibition” value is -5% and the Z score worked out at 0.81.
For the molecule `Cc1cc(C)c2nc(C)cc(Nc3ccc(O)cc3)c2c1`, the “% Inhibition” value is 85% and the Z score is -12.86.
On to `CNC(=O)c1ccc(OC)c(-c2ccc(NCCN3CCOCC3)nc2)c1`, for which the “% Inhibition” value was found to be -7% and the Z score was 1.05.
Turning to `COc1cccc(C(=O)N2CCN(c3cccnc3)C(=O)C2)c1OC`, the “% Inhibition” value came to 9% and the Z score is recorded as -1.08.
Regarding `CC(C)Cc1cnc(NC(=O)N[C@@]2(C)CCOC2)s1`, the “% Inhibition” value was 8% and the Z score worked out at -1.23.
`Oc1nc(-c2cccc(C(F)(F)F)c2)sc1-c1ccccc1`: the “% Inhibition” value was found to be 59% and the Z score is 0.06.
For `NC(=O)CC(=O)Nc1ncc(-c2ccccc2F)s1`, the “% Inhibition” value was 4% and the Z score is recorded as -0.56.
Taken in the same sequence, the figures for `CN1CCN(S(=O)(=O)N[C@@H](CO)c2ccc(F)cc2)CC1` were -12% and 2.47.
For the molecule `COc1ccc(OC)c(CNc2cc[nH]n2)c1`, the “% Inhibition” value came to -5% and the Z score is given as 0.8.
As for `C[C@H]1CCN(c2nc(-c3ccccn3)nc3c2CCC3)C1`, the “% Inhibition” value is 90% and the Z score was -12.13.
On to `Clc1cccc(OC2CN(C[C@@H]3CCCN4CCCC[C@H]34)C2)c1`, for which the “% Inhibition” value is on record as 3% and the Z score is on record as -0.42.
Take `COc1ccc(C)c2sc(N(Cc3cccnc3)C(=O)c3ccn(C)n3)nc12`: the “% Inhibition” value is listed as -12% and the Z score is listed as 2.
Turning to `COc1ccc2c(c1)C1(CC1)CN(C(=O)Nc1ccnnc1C)C2`, the “% Inhibition” value came out at -11% and the Z score is 2.25.
Take `COc1ccc(CN2C(=O)c3cc(-c4ccc(OC)cc4)nn3C[C@@]2(C)C(=O)NCc2ccccc2)cc1`: the “% Inhibition” value was 6% and the Z score is reported as -0.96.
With `C[C@H]1CN2C=NC(N3CCN(C(=O)c4ccccc4)CC3)=CC2=N1`, the “% Inhibition” value was -3% and the Z score is 0.63.
With `Cc1ccc(-c2cc(O)cc(CC[C@H]3CCCCN3)c2)c(C)n1`, the “% Inhibition” value is 61% and the Z score is -8.76.
Turning to `O=C(CNC(=O)c1ccc(C(F)(F)F)cc1)Nc1cnc2c(c1)COCC2`, the “% Inhibition” value is 34% and the Z score was -4.64.
Turning to `CCNc1nc(C)cc(Nc2ccc(NC(=O)c3cc(C)ccc3C)cc2)n1`, the “% Inhibition” value came to 97% and the Z score is listed as -9.09.
In the case of `CCN(CC)C(=O)c1cnc2snc(C)c2c1N1CCC(C(=O)Nc2ccc(Br)c(C)c2)CC1`, the “% Inhibition” value was found to be 1% and the Z score was -0.18.
On to `O=C1CNC(C(=O)N2CCC[C@H]2c2ccncc2)=NN1c1ccccc1`, for which the “% Inhibition” value is reported as 3% and the Z score stood at -0.62.
Turning to `O=C(CCc1cn(-c2ccccc2)nc1-c1ccc2c(c1)OCO2)NC[C@H]1CCCO1`, the “% Inhibition” value was 0% and the Z score is given as 0.04.
Consider `COCCNC(=O)[C@@H](C)[C@@H]1CC[C@@]2(C)CC[C@H](NC(=O)CC(C)(C)C)[C@@H](C)[C@@H]2[C@H]1O`, for which the “% Inhibition” value is reported as 31% and the Z score was determined as -3.58.
The like results for `CCc1cc(NC(=O)Cc2ccc(OC)cc2)nn1-c1ccc(OC)cc1` were, in that order, -2% and 0.3.
With `CCn1c(-c2cc(NC(=O)c3ccc4c(c3)OCO4)[nH]n2)cc2ccc(OC)cc21`, the “% Inhibition” value was 52% and the Z score was -0.45.
The like results for `COc1cccc(OC)c1-c1cncc(C(=O)NCC2CC2)c1` were, in that order, -9% and 1.48.
Consider `C[N+]12CCCCC1C(OC(=O)C1(c3ccccc3)CCCC1)CCC2` (stereo unspecified), for which the “% Inhibition” value was determined as 63% and the Z score was -6.6.
For `Cc1ccc(C(=O)C[n+]2cc(-c3ccc(Br)cc3)n(C)c2N)cc1`, the “% Inhibition” value is 38% and the Z score is listed as 2.56.
For the molecule `O=C1NC(=O)[C@@H]2CN(S(=O)(=O)c3cc(F)cc(Cl)c3)C[C@H]12`, the “% Inhibition” value is 37% and the Z score worked out at 0.7.
Consider `COc1ccnc(-c2cc(O)cc(CC[C@H]3CCCCN3)c2)n1`, for which the “% Inhibition” value amounted to -4% and the Z score is recorded as 0.49.
As to `O=C(CN1C(=O)CCC1=O)N1CCN(S(=O)(=O)c2ccc(Br)cc2)CC1`, the “% Inhibition” value is -14% and the Z score worked out at 1.24.
As to `C[C@@H](NC(=O)c1ccco1)c1ccccc1`, the “% Inhibition” value was 0% and the Z score was 0.04.
Consider `Cc1noc(C)c1CC(=O)N1CCCCCC1`, for which the “% Inhibition” value is listed as -23% and the Z score is 2.1.
As to `Clc1cnn(CCN2CCc3onc(-c4cccc5ccccc45)c3C2)c1`, the “% Inhibition” value is on record as -5% and the Z score was found to be 0.7.
The like results for `Cc1cccn(CC(=O)NCC(=O)Nc2cccnc2)c1=O` were, in that order, -6% and 0.7.
Taken in the same sequence, the figures for `Cn1cc(Cl)cc1C(=O)N1CCN(Cc2ccccc2F)C(=O)C1` were -2% and 0.24.
The like results for `O=C(O)[C@H]1CCCN(c2nc(-c3ccsc3)nc3ccccc23)C1` were, in that order, -12% and 2.15.
